Only some compounds are listed: those with a hit (about 4.6% of all), similar ones and a draw of the others.
D1 potentiator: potentiators of human D1 dopamine receptor; P21728; HEK293 TREx D1 cells, calcium flux, dopamine EC20 potentiation; potentiation, % at 10 µM; 0.036% of 360,000 active; in the data active = potentiation above about 30%
Target sequence (P21728 whole entry, looked up): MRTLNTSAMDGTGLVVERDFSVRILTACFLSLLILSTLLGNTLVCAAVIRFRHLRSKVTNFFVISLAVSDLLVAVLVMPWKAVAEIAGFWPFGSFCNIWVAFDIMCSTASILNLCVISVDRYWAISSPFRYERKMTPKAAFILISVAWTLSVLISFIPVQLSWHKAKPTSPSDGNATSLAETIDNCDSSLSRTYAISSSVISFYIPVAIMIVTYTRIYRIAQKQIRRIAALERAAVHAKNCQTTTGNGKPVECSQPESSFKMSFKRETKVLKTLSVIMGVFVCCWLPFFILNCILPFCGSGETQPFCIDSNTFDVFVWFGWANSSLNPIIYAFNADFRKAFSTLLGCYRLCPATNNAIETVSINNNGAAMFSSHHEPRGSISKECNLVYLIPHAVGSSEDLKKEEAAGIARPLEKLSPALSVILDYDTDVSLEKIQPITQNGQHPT
D1 agonist: agonists of human D1 dopamine receptor | P21728 | HEK293 T-REx D1 cells, calcium flux, agonist mode | activation, % at 2 µM | 1% of 360,000 active; in the data active = activation above about 30%
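Agonism was scored from calcium flux recorded over 180 s (1 read/s) after pintool compound addition, following a 10-cycle baseline. Cells were inducible force-coupled HEK293 TREx D1, plated overnight at 30 C and loaded with no-wash calcium dye.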
TRHR agonist-1: agonists of human TRH receptor. TRHR cells, calcium flux fluo-8, FDSS agonist mode. activation, % at 2 µM. 0.18% of 360,000 active. AID 493084; in the data active = activation above about 30%
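Fluo-8-loaded TRHR cells; 10 s baseline, compound added, kinetic Ca2+ fluorescence read 1/s, agonist mode.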
TRHR enhancer-1: TRH receptor (human) allosteric enhancement; P34981; TRHR cells, fluo-8 calcium fluorescence, EC20 TRH enhancement; enhancement, % at 2 µM; 0.66% of 360,000 active; AID 493056; in the data active = enhancement above about 30%
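Enhancer read-out: after compound pinning and an initial kinetic agonist-mode read, an EC20 of TRH (10 nM final) was injected and fluo-8 calcium signal (Ex 480/Em 530) followed at 1 s/cycle for 100 cycles in TRHR-expressing cells.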
D1 antag: antagonists of human D1 dopamine receptor | P21728 | HEK293 TREx D1 cells, calcium flux, dopamine EC80; stronger effect = lower value | activity change, negative = inhibition, % at 10 µM | 3.2% of 360,000 active; in the data active = activity change below about -30%
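Tetracycline-induced HEK293 Trex D1 cells, force-coupled to calcium, dye-loaded; compounds added and read 180 s, then EC80 dopamine added and calcium flux tracked kinetically another 180 s.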
TRHR enhancer-2: human TRH receptor allosteric enhancement confirmation; shares compounds with TRHR enhancer-1; TRH receptor cell assay, enhancer confirmation qHTS; activity change, negative = inhibition, % at 46.1 µM; 970 tested, under 10 active;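 also: compound effect scored on response to added TRH at EC20 of 10 nM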
TRHR agonist-2: confirmation of human TRH receptor agonists; shares compounds with TRHR enhancer-1; TRHR-expressing cells, agonist activation read-out; Potency, µM (top dose mostly 46.1 µM), usual class: activators; 8% of 970 active; also: nearly all actives have a fitted effect of over 75% in size
Numbers stand for hits; i = inactive; ? = inconclusive; nt = not tested or not shown. Unless noted, calls follow the shape of the dose curve; as a rule, active = well fitted curve in the direction sought with a large enough effect; inconclusive = small, poorly fitted or top-dose-only effect, or another doubt; inactive = no such curve, though single readings can be large; an effect the other way counts as inactive or inconclusive.

SMILES	D1 potentiator	D1 agonist	TRHR agonist-1	TRHR enhancer-1	D1 antag	TRHR enhancer-2	TRHR agonist-2
Cc1nc(C)n(CC(O)COc2ccc3cc(Br)ccc3c2)n1 (stereo unspecified)	i	46.9	i	43.5	-32.0	?	i
O=c1ccc2cc3c4c(c2o1)CCCN4CCC3	i	75	47	i	i	?	21µM
C[N+]1(CCCCCCC(=O)/C=N/O)CCCCCC1	i	i	i	42.8	i	i	i
COc1ccccc1C(=O)NCCC(=O)NCC1COc2ccccc2O1 (stereo unspecified)	i	i	i	i	i	nt	nt
COc1ccc(Br)cc1C(=O)Nc1ccc(C(=O)NCC(C)C)cc1	i	i	i	46.4	i	i	i
O=C1/C(=C/c2ccccc2)Nc2ccccc21	i	50	50	i	i	i	16µM
Cc1ccc(C(=O)COC(=O)c2cc(=O)[nH]c3ccccc23)cc1	i	i	i	47	i	i	i
Cc1ccccc1NC(=O)C1CCCN(C(=O)Nc2ccc(F)cc2)C1 (stereo unspecified)	i	i	i	i	i	nt	nt
CN1CC(=O)N/C1=N\C(=O)Nc1ccc(O)cc1	i	i	i	54	i	i	i
CCn1c(SCC(=O)c2cc(C)ccc2C)nc2cc(S(=O)(=O)N3CCOCC3)ccc21	i	i	i	i	i	nt	nt
Cn1nc(C(=O)OCC(=O)Nc2ccc(Cl)cc2Cl)c2ccccc2c1=O	i	i	i	42	i	i	i
COc1ccc(N(CC(=O)NN=C2CCN(C)CC2)S(=O)(=O)c2ccccc2)c(OC)c1	i	i	i	41.4	i	i	i
O=S(=O)(c1ccc(F)cc1)N1CCN(c2nc(-c3cccs3)nc3cc(Cl)ccc23)CC1	i	i	i	i	i	nt	nt
Cc1cccc(CCNC(=O)c2ccc(CSCc3cccc(Cl)c3)o2)c1	i	i	i	i	i	nt	nt
CCCCSc1nc2c(cnn2-c2ccc(Cl)cc2)c(=O)[nH]1	i	i	i	42	i	i	i
Nn1c(SCc2cccc3ccccc23)nnc1-c1ccco1	i	i	i	50	i	i	i
CC(=O)Nc1ccc(C)cc1-c1nc2ccccc2n(CC(=O)Nc2cc(Cl)ccc2C)c1=O	i	i	i	i	i	nt	nt
CN(CCCn1c(=S)[nH]c2ncccc2c1=O)Cc1ccccc1	i	i	i	46	i	i	i
O=C(NC1CC(=O)N(c2ccc(Cl)cc2)C1)c1cccs1 (stereo unspecified)	i	i	i	i	nt	nt	nt
CCN1C(=O)N/C(=C/c2ccc(Sc3ccc(C)cc3)o2)C1=O	i	i	i	54	i	i	i
O=C(COc1ccc(Cl)cc1)Nc1ccc(C(=O)NCc2cccnc2)cc1	i	i	i	i	i	nt	nt
CCOc1ccc(Nc2nc(N3CCOCC3)nc(N3CCOCC3)n2)cc1	i	i	i	50.2	i	i	i
COc1ccc(C(=O)OCC(=O)NCC2CCCCC2)cc1F	i	i	i	41.4	i	i	i
S=c1nc(-c2sccc2OCc2ccc(Cl)cc2Cl)[nH][nH]1	i	i	i	50.5	i	?	i
CC(=O)C1=C(c2ccc(Cl)c(Cl)c2)N(C(C)=O)n2cnnc2S1	i	i	i	i	nt	nt	nt
SMILES	D1 potentiator	D1 agonist	TRHR agonist-1	TRHR enhancer-1	D1 antag	TRHR enhancer-2	TRHR agonist-2
CC(=O)Nc1ccc(Cl)c(C(N)=O)c1	i	i	i	i	i	nt	nt
CCOc1ccc(C(=O)Nc2c3c(nn2-c2ccc(C)cc2)CS(=O)C3)cc1OCC (stereo unspecified)	i	i	i	42	i	i	i
Cc1cccc(-c2ccc3ncnc(NCc4cccc(F)c4)c3c2)c1	i	i	i	i	i	nt	nt
COc1ccc(C)cc1NC(=O)C(OC(=O)CNC(=O)c1ccccc1)c1ccccc1 (stereo unspecified)	i	i	i	i	i	nt	nt
Cc1cc(NC(=O)CSc2ccc(Cl)cc2)no1	i	i	i	i	i	nt	nt
CCn1cc(C(=O)NCCCO)c(=O)c2cc(F)c(N3CCN(C)CC3)cc21	i	i	i	i	i	nt	nt

High-throughput results from PubChem.
